Potency and outcome data for seven molecules are collected here from PubChem BioAssay (Tox21).

Structures are written as SMILES. Values joined by “and” are separate entries in the source; they are usually repeats but may differ in a detail not shown here. Identical values can stand only once. Inconclusive results are not listed. Some structures have more than one record in an assay (separate samples or runs), and their calls can disagree. Active and inactive are the calls of the source. Unless noted, the call rests on the fitted dose curve.

The nature of experiment [1]: qHTS assay to identify small molecule antagonists of the sonic hedgehog signaling (Shh) pathway (AID 1259369). Further: nearly all actives have a fitted effect of over 45% in size. Further: potency means the concentration at half of the fitted maximal effect. Summed up:
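For antagonist detection, the reporter line received test compounds together with conditioned medium, incubated 24hr at 37 C, 5% CO2, then luminescence was recorded following 30min room-temperature luciferase reagent incubation.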

Experiment [2] concerns the target Estrogen receptor beta (Homo sapiens) (UniProt Q92731). Kind of experiment: qHTS assay to identify small molecule agonists of the estrogen receptor beta (ER-beta) signaling pathway (AID 1259377; active means well fitted activation curve with a large enough effect in the signal ratio in the repeat runs, not every such curve was filed as active; the % refers to the signal ratio). Summed up: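 Ratiometric beta-lactamase FRET read-out came after 2 h substrate loading at room temperature. It followed 16 h compound treatment at 37C of GripTite HEK293T cells carrying a UAS-bla reporter, plated in 2% charcoal-stripped FBS medium.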

Experiment [3] can be described thus: qHTS assay to identify small molecule agonists of the androgen receptor (AR) signaling pathway in the presence of an antagonist - cell viability counter screen (AID 1259379; active means well fitted curve in the direction sought with a large enough effect in the repeat runs; an effect the other way counts as inactive or inconclusive; further: nearly all actives have a fitted effect of over 25% in size; further: potency means the concentration at half of the fitted maximal effect). Summed up: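 Seed MDA-kb2 at 3,000 cells/well; incubate 5 hr, 37C, 0% CO2. Add nilutamide to 3.0uM final, then pin compounds at 15 concentrations. Incubate 16 hr. Add CellTiter-Fluor at 15 hr, read fluorescence after 1 hr.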

For experiment [4], the target named is Androgen receptor (Homo sapiens) (UniProt P10275). Briefly: qHTS assay to identify small molecule agonists of the androgen receptor (AR) signaling pathway in the presence of an antagonist (AID 1259381). Further: nearly all actives have a fitted effect of over 15% in size. Summed up: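 Test compounds at 15 concentrations were incubated for 16hr with MDA-kb2 reporter cells in presence of 3.0uM nilutamide (final). Signal: ONE-Glo luciferase luminescence.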

Experiment [5] in a line: qHTS assay to identify small molecule antagonists of the estrogen receptor beta (ER-beta) signaling pathway - cell viability counter screen (AID 1259382; active means well fitted curve in the direction sought with a large enough effect in the repeat runs; an effect the other way counts as inactive or inconclusive; further: nearly all actives have a fitted effect of over 55% in size; further: potency means the concentration at half of the fitted maximal effect). Summed up: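 In this multiplexed counter screen, cells were seeded at 2,000 per well in medium with 2% charcoal-stripped FBS and incubated 6 hr before compound and 1nM final E2 were added. Sixteen hours later, ATP-based luminescence reported viability.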

For experiment [6], the target named is Estrogen receptor (Homo sapiens) (UniProt P03372). Briefly: qHTS assay to identify small molecule agonists of the estrogen receptor alpha (ER-alpha) signaling pathway in the presence of an antagonist (AID 1259383). Further: nearly all actives have a fitted effect of over 15% in size. Further: potency means the concentration at half of the fitted maximal effect. On activation: top concentration of the series differs between compounds. The method in brief:
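Stably transfected VM7Luc4E2 reporter cells, kept 5 days in charcoal-stripped serum, received ICI-182,780 at 10.0nM final before compound addition. Following 22hr incubation at 37C and 5% CO2, luciferase signal was read by luminescence.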

A short description of experiment [7]: qHTS assay to identify small molecule agonists or antagonists of the thyroid stimulating hormone receptor (TSHR) signaling pathway - wild type cell line counter screen (AID 1259384). Summed up: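 Wild-type Hek293 cells, 800/well, 18 h at 37C, then compound with Ro20-1724 for 30 min RT. cAMP by HTRF (cAMP-d2/anti-cAMP cryptate), 1 h RT, fluorescence read. 15 concentrations, triplicates.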

Experiment [8] concerns the target Thyrotropin receptor (Homo sapiens) (UniProt P16473). Briefly: qHTS assay to identify small molecule antagonists of the thyroid stimulating hormone receptor (TSHR) signaling pathway (AID 1259385). Further: nearly all actives have a fitted effect of over 20% in size. Further: potency means the concentration at half of the fitted maximal effect. The method in brief: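 TSHR-HEK293 cells (800/well) plated 18 h, then compounds with Ro20-1724 and TSH at 1.5 ng/mL final, 30 min at room temperature. cAMP quantified by HTRF (cAMP-d2/anti-cAMP-cryptate, 1 h); 15 concentrations in triplicate.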

The nature of experiment [9]: qHTS assay to identify small molecule agonists of the estrogen receptor alpha (ER-alpha) signaling pathway in the presence of an antagonist - cell viability counter screen (AID 1259386; active means well fitted curve in the direction sought with a large enough effect in the repeat runs; an effect the other way counts as inactive or inconclusive;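 further: cells exposed to compounds for 22 h at 37 °C before the viability read; nearly all actives have a fitted effect of over 30% in size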; further: potency means the concentration at half of the fitted maximal effect). Summed up: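 Viability counter screen using VM7Luc4E2 (full-length ER-alpha, four ERE-luciferase). The cells were treated with compounds alongside ICI-182,780 10.0nM for 22hr, and live-cell protease fluorescence was quantified with CellTiter-Fluor.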

The target in experiment [10] is Progesterone receptor (Homo sapiens) (UniProt P06401). Kind of experiment: qHTS assay to identify small molecule agonists of the progesterone receptor (PR) signaling pathway (AID 1346784). Further: nearly all actives have a fitted effect of over 30% in size. Summed up: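 Agonist qHTS: compounds pinned onto 3,000 PR-UAS-bla HEK 293T cells per well in charcoal-stripped serum medium, 16hr at 37C, then beta-lactamase activity measured by LiveBLAzer FRET fluorescence after 2 hours at room temperature.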

Experiment [11] is described as follows: qHTS assay to identify small molecule antagonists of the TGF-beta/Smad signaling pathway - cell viability counter screen (AID 1346824; active means well fitted curve in the direction sought with a large enough effect in the repeat runs; an effect the other way counts as inactive or inconclusive; further: nearly all actives have a fitted effect of over 50% in size). The method in brief:
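SBE-bla HEK 293T cells, incubated overnight, then compound plus 0.25 ng/mL TGF-beta1 (stock added) for 5 hr at 37 C. Viability was read in the same wells by CellTiter-Glo luminescence after 30 min at room temperature.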

Experiment [12] in a line: qHTS assay to identify small molecule agonists of the TGF-beta/Smad signaling pathway - cell viability counter screen (AID 1346829; active means well fitted curve in the direction sought with a large enough effect in the repeat runs; an effect the other way counts as inactive or inconclusive; further: top concentration of the series differs between compounds; nearly all actives have a fitted effect of over 45% in size). Summed up:
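SBE-bla HEK 293T cells plated overnight, compound exposure 5 hr at 37 C. Viability read in the same wells by CellTiter-Glo luminescence after 30 min at room temperature, following the beta-lactamase read.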

The nature of experiment [13]: qHTS assay to identify small molecule agonists of the TGF-beta/Smad signaling pathway (AID 1346859; active means well fitted activation curve with a large enough effect in the signal ratio in the repeat runs, not every such curve was filed as active; the % refers to the signal ratio; further: series mostly up to about 77 µM). The method in brief:
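Fluorescence (ex 405 nm; em 460 and 530 nm) was read 2 h after LiveBLAzer FRET substrate at RT. The preceding compound treatment of overnight-plated SBE-bla HEK293T cells lasted 5 h at 37 C.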

The nature of experiment [14]: qHTS assay to identify small molecule antagonists of the progesterone receptor (PR) signaling pathway - cell viability counter screen (AID 1346798; active means well fitted curve in the direction sought with a large enough effect in the repeat runs; an effect the other way counts as inactive or inconclusive; further: nearly all actives have a fitted effect of over 50% in size; further: potency means the concentration at half of the fitted maximal effect). The method in brief:
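Cytotoxicity read as CellTiter-Glo luminescence (30 min, room temperature) in the same wells as the beta-lactamase readout. HEK293T PR-UAS-bla cells in charcoal-stripped 2% FBS received compound and R5020, then 16 h at 37C, 5% CO2.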

The target in experiment [15] is Thyrotropin-releasing hormone receptor (Homo sapiens) (UniProt P34981). Briefly: qHTS assay to identify small molecule antagonists of the thyrotropin-releasing hormone receptor (TRHR) signaling pathway (AID 1346877; active means well fitted inhibition curve with a large enough effect in the repeat runs, not every such curve was filed as active; further: series mostly up to about 51 µM). Summed up: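 Following an 18 h incubation at 37 °C and a 2 h calcium dye load, TRHR-HEK293 cells were exposed to compound (5 min, room temperature) and challenged with TRH, 1 nM final.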

Experiment [16] shares this target. Kind of experiment: qHTS assay to identify small molecule agonists of the thyrotropin-releasing hormone receptor (TRHR) signaling pathway (AID 1346891). Further: potency means the concentration at half of the fitted maximal effect. On activation: series mostly up to about 58 µM. Summed up: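 Agonist-mode intracellular calcium readout: kinetic fluorescence over 3 min at 1 s intervals after compound addition to TRHR-HEK293 cells (18 h seeded, 2 h dye-loaded at 37 C). Fifteen concentrations, triplicates.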

Experiment [17] addresses Estrogen receptor beta (Homo sapiens) (UniProt Q92731). Kind of experiment: qHTS assay to identify small molecule antagonists of the estrogen receptor beta (ER-beta) signaling pathway (AID 1259378; active means well fitted inhibition curve with a large enough effect in the signal ratio in the repeat runs, not every such curve was filed as active; the % refers to the signal ratio; further: potency means the concentration at half of the fitted maximal effect). The method in brief:
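ER-beta-UAS-bla HEK293T cells in 2% charcoal-stripped FBS medium treated with compound plus 1nM final 17-beta-estradiol for 16 hr at 37C. Beta-lactamase reporter read by FRET substrate fluorescence after 2 hours at room temperature.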

Experiment [18] addresses Progesterone receptor (Homo sapiens) (UniProt P06401). Kind of experiment: qHTS assay to identify small molecule antagonists of the progesterone receptor (PR) signaling pathway (AID 1346795; active means well fitted inhibition curve with a large enough effect in the signal ratio in the repeat runs, not every such curve was filed as active; the % refers to the signal ratio; further: potency means the concentration at half of the fitted maximal effect). The method in brief: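 Antagonist mode with agonist R5020 at 1 nM final and 16 hr incubation at 37C. Reporter was beta-lactamase driven by UAS in HEK293T (PR-UAS-bla), 2% charcoal-stripped serum; signal from LiveBLAzer FRET substrate, 2 hr at room temperature.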

A short description of experiment [19]: qHTS assay to identify small molecule agonists of the progesterone receptor (PR) signaling pathway - cell viability counter screen (AID 1346799). Further: nearly all actives have a fitted effect of over 45% in size. The method in brief:
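Cytotoxicity measured by CellTiter-Glo luminescence (30 min, RT) in the same wells as the PR beta-lactamase agonist read. Those HEK293T cells had 16 h compound treatment at 37 C in 2% charcoal-stripped FBS medium.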

Experiment [20] in a line: qHTS assay to identify small molecule agonists of the estrogen receptor beta (ER-beta) signaling pathway - cell viability counter screen (AID 1259380; active means well fitted curve in the direction sought with a large enough effect in the repeat runs; an effect the other way counts as inactive or inconclusive; further: nearly all actives have a fitted effect of over 30% in size; further: potency means the concentration at half of the fitted maximal effect). The method in brief: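 CellTiter-Glo read, 30 min RT, same wells as bla assay; cells ER-beta-UAS-bla HEK293T; 16 hr compound, 37C; medium 2% charcoal-stripped FBS.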

Progesterone receptor (Homo sapiens), sequence (P06401 whole entry, looked up): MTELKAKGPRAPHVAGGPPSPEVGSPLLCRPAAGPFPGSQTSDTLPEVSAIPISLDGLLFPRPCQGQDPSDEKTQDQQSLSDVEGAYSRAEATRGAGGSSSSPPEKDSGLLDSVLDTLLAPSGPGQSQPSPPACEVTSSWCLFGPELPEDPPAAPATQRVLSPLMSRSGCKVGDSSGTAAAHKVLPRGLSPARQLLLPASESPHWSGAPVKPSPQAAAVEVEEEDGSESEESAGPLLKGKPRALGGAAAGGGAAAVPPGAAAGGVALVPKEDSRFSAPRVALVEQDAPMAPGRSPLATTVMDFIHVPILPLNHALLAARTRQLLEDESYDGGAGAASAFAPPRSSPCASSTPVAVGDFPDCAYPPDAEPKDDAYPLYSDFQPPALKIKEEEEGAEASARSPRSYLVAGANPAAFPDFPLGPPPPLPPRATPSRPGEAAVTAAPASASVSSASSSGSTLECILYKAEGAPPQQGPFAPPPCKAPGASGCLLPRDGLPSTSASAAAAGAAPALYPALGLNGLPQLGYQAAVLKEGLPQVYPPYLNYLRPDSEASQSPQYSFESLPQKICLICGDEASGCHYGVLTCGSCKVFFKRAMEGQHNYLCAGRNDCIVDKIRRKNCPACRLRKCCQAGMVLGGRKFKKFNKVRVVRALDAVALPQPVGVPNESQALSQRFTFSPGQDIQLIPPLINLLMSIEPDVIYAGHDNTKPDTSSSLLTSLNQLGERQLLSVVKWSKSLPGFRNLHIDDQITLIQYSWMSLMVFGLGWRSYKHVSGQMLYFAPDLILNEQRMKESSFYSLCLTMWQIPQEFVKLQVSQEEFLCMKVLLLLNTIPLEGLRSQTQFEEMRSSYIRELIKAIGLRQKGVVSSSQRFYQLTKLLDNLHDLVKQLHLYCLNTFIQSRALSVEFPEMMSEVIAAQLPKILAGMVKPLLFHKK
Thyrotropin receptor (Homo sapiens), sequence (P16473 whole entry, looked up): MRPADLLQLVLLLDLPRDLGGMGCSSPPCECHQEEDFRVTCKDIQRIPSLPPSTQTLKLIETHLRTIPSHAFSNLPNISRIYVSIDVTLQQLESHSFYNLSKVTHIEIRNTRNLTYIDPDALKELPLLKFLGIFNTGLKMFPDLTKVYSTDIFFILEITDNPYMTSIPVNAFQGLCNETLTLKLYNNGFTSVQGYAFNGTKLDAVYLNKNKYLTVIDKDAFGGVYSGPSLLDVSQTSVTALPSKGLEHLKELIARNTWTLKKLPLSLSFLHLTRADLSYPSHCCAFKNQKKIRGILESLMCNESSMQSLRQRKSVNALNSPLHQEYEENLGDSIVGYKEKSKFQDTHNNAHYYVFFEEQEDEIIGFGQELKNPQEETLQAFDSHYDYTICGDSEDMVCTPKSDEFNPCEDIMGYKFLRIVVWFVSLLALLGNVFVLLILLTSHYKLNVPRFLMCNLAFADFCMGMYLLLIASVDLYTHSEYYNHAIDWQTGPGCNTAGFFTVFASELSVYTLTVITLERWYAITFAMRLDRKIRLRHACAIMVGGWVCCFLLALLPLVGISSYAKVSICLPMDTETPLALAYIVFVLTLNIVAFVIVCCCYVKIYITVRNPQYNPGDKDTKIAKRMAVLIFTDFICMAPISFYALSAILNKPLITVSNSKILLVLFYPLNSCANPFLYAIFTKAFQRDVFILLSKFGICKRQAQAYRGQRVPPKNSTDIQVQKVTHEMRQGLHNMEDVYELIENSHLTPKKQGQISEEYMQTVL
Estrogen receptor beta (Homo sapiens), sequence (Q92731 whole entry, looked up): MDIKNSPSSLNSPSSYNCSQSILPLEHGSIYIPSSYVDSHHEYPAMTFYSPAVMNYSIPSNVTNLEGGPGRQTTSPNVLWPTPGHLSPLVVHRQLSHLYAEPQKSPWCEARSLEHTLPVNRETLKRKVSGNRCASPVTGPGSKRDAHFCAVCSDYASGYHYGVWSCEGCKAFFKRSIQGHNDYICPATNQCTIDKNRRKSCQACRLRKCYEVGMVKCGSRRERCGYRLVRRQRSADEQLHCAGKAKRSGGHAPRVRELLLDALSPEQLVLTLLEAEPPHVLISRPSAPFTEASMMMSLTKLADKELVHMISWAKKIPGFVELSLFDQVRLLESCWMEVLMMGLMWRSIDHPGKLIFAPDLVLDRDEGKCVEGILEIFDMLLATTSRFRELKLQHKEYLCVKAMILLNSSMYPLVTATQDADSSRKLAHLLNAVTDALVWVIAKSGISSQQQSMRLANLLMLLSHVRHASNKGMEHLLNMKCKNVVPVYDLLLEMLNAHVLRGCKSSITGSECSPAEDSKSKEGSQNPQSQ
Thyrotropin-releasing hormone receptor (Homo sapiens), sequence (P34981 whole entry, looked up): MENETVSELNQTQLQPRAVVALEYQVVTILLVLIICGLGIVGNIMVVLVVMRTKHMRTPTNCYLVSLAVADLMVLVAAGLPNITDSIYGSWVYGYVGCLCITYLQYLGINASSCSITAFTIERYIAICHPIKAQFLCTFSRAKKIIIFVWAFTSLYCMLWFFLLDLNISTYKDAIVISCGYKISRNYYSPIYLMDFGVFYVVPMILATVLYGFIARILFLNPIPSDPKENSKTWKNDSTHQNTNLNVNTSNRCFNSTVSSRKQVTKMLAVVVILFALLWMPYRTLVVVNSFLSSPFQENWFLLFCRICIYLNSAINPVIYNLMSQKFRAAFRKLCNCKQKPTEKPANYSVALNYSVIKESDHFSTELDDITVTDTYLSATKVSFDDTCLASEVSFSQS
Estrogen receptor (Homo sapiens), sequence (P03372 whole entry, looked up): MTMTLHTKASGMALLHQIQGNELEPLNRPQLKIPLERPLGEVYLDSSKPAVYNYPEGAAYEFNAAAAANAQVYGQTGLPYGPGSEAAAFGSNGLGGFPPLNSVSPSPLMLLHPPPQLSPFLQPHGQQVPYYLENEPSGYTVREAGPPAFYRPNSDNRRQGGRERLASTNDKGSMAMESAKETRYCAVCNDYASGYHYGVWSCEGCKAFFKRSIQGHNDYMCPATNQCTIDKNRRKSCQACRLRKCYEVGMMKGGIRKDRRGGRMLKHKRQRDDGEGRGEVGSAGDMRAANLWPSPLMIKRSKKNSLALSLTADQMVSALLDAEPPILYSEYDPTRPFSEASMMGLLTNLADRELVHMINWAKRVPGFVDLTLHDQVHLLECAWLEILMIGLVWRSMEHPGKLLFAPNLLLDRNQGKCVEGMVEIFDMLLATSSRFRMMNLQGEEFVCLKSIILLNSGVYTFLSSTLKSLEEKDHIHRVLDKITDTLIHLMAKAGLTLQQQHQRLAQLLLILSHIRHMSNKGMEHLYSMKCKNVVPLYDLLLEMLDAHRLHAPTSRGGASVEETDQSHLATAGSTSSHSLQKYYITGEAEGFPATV
Androgen receptor (Homo sapiens), sequence (P10275 whole entry, looked up): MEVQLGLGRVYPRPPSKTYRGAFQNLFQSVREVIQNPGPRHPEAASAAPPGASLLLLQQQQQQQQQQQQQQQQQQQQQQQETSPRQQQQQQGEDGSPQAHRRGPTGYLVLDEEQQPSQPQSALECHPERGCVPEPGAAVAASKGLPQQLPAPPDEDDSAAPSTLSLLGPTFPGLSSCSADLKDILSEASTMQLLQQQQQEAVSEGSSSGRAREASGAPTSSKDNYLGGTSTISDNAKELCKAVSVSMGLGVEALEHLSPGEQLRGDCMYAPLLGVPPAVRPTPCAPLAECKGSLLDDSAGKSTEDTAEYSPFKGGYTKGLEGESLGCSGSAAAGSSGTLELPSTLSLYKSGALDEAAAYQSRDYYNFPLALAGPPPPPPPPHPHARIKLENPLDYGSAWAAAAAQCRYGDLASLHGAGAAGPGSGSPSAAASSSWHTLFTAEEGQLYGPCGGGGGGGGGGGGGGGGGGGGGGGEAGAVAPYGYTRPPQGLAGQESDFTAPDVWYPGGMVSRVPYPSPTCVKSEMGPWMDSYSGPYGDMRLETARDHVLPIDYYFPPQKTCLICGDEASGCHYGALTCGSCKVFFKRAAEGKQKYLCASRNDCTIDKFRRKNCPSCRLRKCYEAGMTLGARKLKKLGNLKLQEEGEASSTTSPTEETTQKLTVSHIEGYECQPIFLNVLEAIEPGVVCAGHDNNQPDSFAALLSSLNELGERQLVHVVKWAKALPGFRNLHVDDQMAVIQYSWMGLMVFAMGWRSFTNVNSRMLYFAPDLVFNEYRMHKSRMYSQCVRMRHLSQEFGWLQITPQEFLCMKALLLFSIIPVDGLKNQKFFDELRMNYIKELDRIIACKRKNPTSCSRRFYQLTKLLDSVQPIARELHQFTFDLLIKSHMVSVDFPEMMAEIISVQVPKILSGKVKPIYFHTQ

As for `O=C(Nc1ccc(Cl)cc1)Nc1ccc(Cl)c(Cl)c1`, the Potency in experiment [1] was 12.1 µM (active) and inactive; in [3] it was 21.6 µM (active) and 24.3 µM (active) and 26.6 µM (active); in experiment [8], 61.1 µM (active); in [9], “inactive and 33.5 µM (active)”. In addition, the Potency result in experiment [2], in experiment [5], in experiment [6], in experiment [10], in experiment [11] and in [12] was “inactive” each time. Besides, the outcome in [4], in experiment [7] and in experiment [13] was inactive.
Regarding `O=C(/C=C/C=C/c1ccc2c(c1)OCO2)N1CCCCC1`, the Potency result in experiment [1], in experiment [2], in experiment [3], in experiment [5], in [8] and in experiment [10] was “inactive” each time. The Potency result in experiment [14], in experiment [11], in experiment [12], in experiment [15] and in experiment [16] was “inactive” each time. In experiment [6], the Potency result was “inactive and 2.17 µM (active)”. The result in experiment [7] and in [13] was inactive.
Turning to `CCCCOCCOCCOCCO`, the Potency result in experiment [1], in [2], in [17], in experiment [3], in experiment [5] and in experiment [6] was “inactive” throughout. For the same molecule, the Potency entry in experiment [8], in [9], in experiment [10], in [18], in [14] and in experiment [19] was “inactive” each time. For the same molecule, the Potency entry in experiment [11], in experiment [12], in experiment [15] and in experiment [16] was “inactive” in each case. Moreover, the molecule was classed as inactive in experiment [7] and in [13].
Turning to `O=C1OC2(c3cc(Br)c(O)c(Br)c3Oc3c2cc(Br)c(O)c3Br)c2c(Cl)c(Cl)c(Cl)c(Cl)c21`, the Potency result in experiment [1], in [2], in experiment [20], in experiment [5], in [6] and in [8] was “inactive” throughout. For the same molecule, the Potency result in experiment [10], in experiment [18], in [14], in [19], in experiment [11] and in experiment [12] was “inactive” in each case. In [15], the Potency result is “inactive”. Moreover, the Potency was 21.7 µM (active) and 16.6 µM (active) in experiment [3]; 24.4 µM (active) and 13.2 µM (active) in experiment [9]; 15.5 µM (active) and 23.6 µM (active) in [16]. The molecule was classed as inactive in experiment [7] and in experiment [13].
With `OC(CCl)CCl`, the Potency entry in experiment [1], in [2], in experiment [17], in experiment [3], in [5] and in [6] was “inactive” throughout. The Potency result in [8], in experiment [9], in [10], in experiment [18], in [14] and in experiment [19] was “inactive” each time. Besides, the Potency entry in experiment [11] and in [12] was “inactive” in each case. Also, the result in experiment [7] and in experiment [13] was inactive.
Take `CCCCC(CC)COP(=O)(OCC(CC)CCCC)OCC(CC)CCCC` (stereo unspecified): the Potency entry in experiment [1], in experiment [2], in experiment [17], in experiment [3], in experiment [5] and in [8] was “inactive” each time. Moreover, the Potency entry in [9], in experiment [10], in experiment [18], in experiment [14], in [11] and in [12] was “inactive” throughout. In addition, the Potency entry in experiment [15] and in experiment [16] was “inactive” throughout. For the same molecule, the result in experiment [7] and in experiment [13] was inactive.
With `C#C[C@]1(O)CC[C@H]2[C@@H]3CCC4=Cc5oncc5C[C@]4(C)[C@H]3CC[C@@]21C`, the Potency in experiment [1] is 2.17 µM (active) and 11.9 µM (active); in experiment [17], 15.4 µM (active); in experiment [20], 61.1 µM (active) and 29.8 µM (active); in [5], 48.6 µM (active) and 26.6 µM (active); in experiment [18] it was 61.1 nM (active); in experiment [14], 38.6 µM (active). The Potency entry in experiment [3], in experiment [6], in experiment [8], in experiment [9], in [11] and in experiment [12] was “inactive” throughout. Besides, the Potency entry in experiment [15] and in experiment [16] was “inactive” throughout. The outcome in experiment [7] and in experiment [13] was inactive.
